Results on 31 compounds are retold here after PubChem BioAssay (Tox21).

A short description of assay [1]: qHTS assay to identify small molecule antagonists of the glucocorticoid receptor (GR) signaling pathway - cell viability counter screen (AID 720693). Note: nearly all actives have a fitted effect of over 55% in size.
The nature of assay [2]: qHTS assay for identifying genotoxic compounds that show differential cytotoxicity against isogenic chicken DT40 cell lines with known DNA damage response pathways - wild type cell line (AID 743012). Note: nearly all actives have a fitted effect of over 60% in size. Note: potency is the fitted concentration of half-maximal effect. Put shortly:
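Endpoint: CellTiter-Glo luminescence, 30 min RT. Cells: wild type DT40, 300/well. Exposure: compounds in DMSO, 40 h, 37 C/5% CO2, after ~0.5 h pre-incubation.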

A short description of assay [3]: qHTS assay for identifying genotoxic compounds that show differential cytotoxicity against isogenic chicken DT40 cell lines with known DNA damage response pathways - Rev3 mutant cell line (AID 743014). Note: nearly all actives have a fitted effect of over 55% in size. Note: potency is the fitted concentration of half-maximal effect.
Assay [4] can be described thus: qHTS assay for identifying genotoxic compounds that show differential cytotoxicity against isogenic chicken DT40 cell lines with known DNA damage response pathways - Rad54/Ku70 mutant cell line (AID 743015). Note: nearly all actives have a fitted effect of over 60% in size. Note: potency is the fitted concentration of half-maximal effect.
Assay [5] can be described thus: qHTS assay to identify small molecule antagonists of the androgen receptor (AR) signaling pathway - cell viability counter screen (AID 743033; note: nearly all actives have a fitted effect of over 45% in size).
Assay [6] in a line: qHTS assay to identify small molecule antagonists of the androgen receptor (AR) signaling pathway using the MDA cell line - cell viability counter screen (AID 743041; note: nearly all actives have a fitted effect of over 45% in size). Put shortly: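 qHTS viability read-out; MDA-kb2 AR-luc; R1881-stimulated; 16 h exposure at 37C, 0% CO2; CellTiter-Fluor, 30 min; fluorescence intensity.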
The nature of assay [7]: qHTS assay to identify small molecule antagonists of the thyroid receptor (TR) signaling pathway - cell viability counter screen (AID 743064). Note: nearly all actives have a fitted effect of over 50% in size. Note: potency is the fitted concentration of half-maximal effect. Put shortly: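 Same-well viability check: GH3.TRE-Luc cells stimulated with 1 nM T3 alongside test compound for 23.5 h, followed by CellTiter-Fluor fluorescence.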

Molecules are shown by their SMILES. Values joined by “and” are separate entries in the source; they are usually repeats but may differ in a detail not shown here. Equal values may be shown once. Inconclusive results are not listed. The source holds several records for some structures; these can differ, active in one and inactive in another. Active and inactive are the calls of the source. Calls come from the whole dose curve; as a rule, active = well fitted curve in the direction sought with a large enough effect in the repeat runs; inconclusive = weak or mixed curves; inactive = no such curve, though single readings can be large; an effect the other way counts as inactive or inconclusive.

For `O=C(O)CC(C(=O)O)C(CC(=O)O)C(=O)O` (stereo not drawn), the call in assay [1] was inactive. The Potency result in assay [2], in assay [3], in assay [4], in assay [5], in assay [6] and in assay [7] was “inactive” each time.

For the compound `CCCCCC/C(C=O)=C\c1ccccc1`, the result in assay [1] was inactive. The Potency entry in assay [2], in assay [3], in assay [4], in assay [5], in assay [6] and in assay [7] was “inactive” each time.

Turning to `CC(=O)CC(=O)Nc1ccccc1C`, the compound was classed as inactive in assay [1]. Also, the Potency result in assay [2], in assay [3], in assay [4], in assay [5], in assay [6] and in assay [7] was “inactive” in each case.

`CN(C)CCC(c1ccccc1)c1ccccn1` (stereo not drawn): the outcome in assay [1] was inactive. For the same compound, the Potency result in assay [2], in assay [3], in assay [4], in assay [5], in assay [6] and in assay [7] was “inactive” in each case.

`CN(C)CCCN`: in assay [1], the call was inactive. The Potency result in assay [2], in assay [3], in assay [4], in assay [5], in assay [6] and in assay [7] was “inactive” each time.

Consider `CC1=CC(=O)NS(=O)(=O)O1`, for which the result in assay [1] was inactive. For the same compound, the Potency entry in assay [2], in assay [3], in assay [4], in assay [5], in assay [6] and in assay [7] was “inactive” throughout.

For the compound `CN(C)CCC(c1ccc(Cl)cc1)c1ccccn1` (stereo not drawn), the result in assay [1] was inactive. Moreover, the Potency result in assay [2], in assay [3], in assay [4], in assay [5] and in assay [6] was “inactive” throughout. Further, the Potency in assay [7] was 24.4 µM (active) and 30.6 µM (active).

With `O=C(CC(C(=O)OC1CCCCC1)S(=O)(=O)O)OC1CCCCC1` (stereo not drawn), the call in assay [1] was inactive. Also, the Potency result in assay [2] is “inactive and 17 µM (active)”; in assay [3], “inactive and 17 µM (active)”; in assay [4], “inactive and 12 µM (active)”. For the same compound, the Potency result in assay [5], in assay [6] and in assay [7] was “inactive” throughout.

For `c1ccc(OCCOc2ccccc2)cc1`, the call in assay [1] was inactive. Moreover, the Potency result in assay [2], in assay [3], in assay [4], in assay [5], in assay [6] and in assay [7] was “inactive” throughout.

As for `Cc1cccc(O)c1`, the compound was classed as inactive in assay [1]. In addition, the Potency result in assay [2], in assay [3], in assay [4], in assay [5], in assay [6] and in assay [7] was “inactive” each time.

On to `C=CCNC(N)=S`, for which the outcome in assay [1] was inactive. The Potency entry in assay [2], in assay [3], in assay [4], in assay [5], in assay [6] and in assay [7] was “inactive” throughout.

For the compound `CCCCCCOCCO`, the compound was called inactive in assay [1]. Moreover, the Potency entry in assay [2], in assay [3], in assay [4], in assay [5], in assay [6] and in assay [7] was “inactive” in each case.

Take `CCCSc1ccc2nc(NC(=O)OC)[nH]c2c1`: the compound was classed as inactive in assay [1]. Besides, the Potency in assay [2] was 227 nM (active) and 1.09 µM (active); in assay [3], 359 nM (active) and 969 nM (active); in assay [4], 452 nM (active) and 1.09 µM (active); in assay [7], 452 nM (active). In addition, the Potency entry in assay [5] and in assay [6] was “inactive” in each case.

In the case of `CCCCCCCCCC`, the compound was classed as inactive in assay [1]. For the same compound, the Potency entry in assay [2], in assay [3], in assay [4], in assay [5], in assay [6] and in assay [7] was “inactive” in each case.

On to `CCC(O)OC(O)CC` (stereo not drawn), for which the compound was classed as inactive in assay [1]. For the same compound, the Potency entry in assay [2], in assay [3], in assay [4], in assay [5], in assay [6] and in assay [7] was “inactive” throughout.

As to `O=S(=O)(O)c1ccc2ccccc2c1`, the compound was classed as inactive in assay [1]. In addition, the Potency entry is “inactive and 54.6 µM (active)” in assay [2]; “inactive and 43.4 µM (active)” in assay [3]; “inactive and 54.6 µM (active)” in assay [4]. For the same compound, the Potency result in assay [5], in assay [6] and in assay [7] was “inactive” in each case.

Consider `CCCCCCCC(=O)OC`, for which, in assay [1], the compound was classed as inactive. Further, the Potency result in assay [2], in assay [3], in assay [4], in assay [5], in assay [6] and in assay [7] was “inactive” in each case.

Turning to `CCCCC(CC)COC(=O)CS` (stereo not drawn), in assay [1], the outcome was inactive. In addition, the Potency result in assay [2], in assay [3], in assay [5], in assay [6] and in assay [7] was “inactive” each time. In addition, the Potency entry in assay [4] is “inactive and 61.1 µM (active)”.

Regarding `CC(=O)Nc1ccccc1`, in assay [1], the call was inactive. The Potency result in assay [2], in assay [3], in assay [4], in assay [5], in assay [6] and in assay [7] was “inactive” each time.

In the case of `CCCCOC(=O)COc1ccc(Cl)cc1Cl`, the compound was called inactive in assay [1]. Also, the Potency entry in assay [2], in assay [3], in assay [4], in assay [5], in assay [6] and in assay [7] was “inactive” throughout.

Take `ON=C1CCCCC1`: in assay [1], the result was inactive. In addition, the Potency entry in assay [2], in assay [3], in assay [4], in assay [5], in assay [6] and in assay [7] was “inactive” throughout.

Regarding `c1c[nH]cn1`, the result in assay [1] was inactive. The Potency result in assay [2], in assay [3], in assay [4], in assay [5], in assay [6] and in assay [7] was “inactive” in each case.

`CC(=O)c1ccccc1`: the outcome in assay [1] was inactive. In addition, the Potency entry in assay [2], in assay [3], in assay [4], in assay [5], in assay [6] and in assay [7] was “inactive” in each case.

On to `CCCCCCCCC/C=C/CC1CC(=O)OC1=O` (stereo not drawn), for which, in assay [1], the result was inactive. In addition, the Potency entry in assay [2], in assay [4], in assay [5], in assay [6] and in assay [7] was “inactive” each time. Moreover, the Potency in assay [3] is 48.6 µM (active).

For the compound `Cc1cnc(C(=O)NCCc2ccc(S(=O)(=O)NC(=O)NC3CCCCC3)cc2)cn1`, the compound was called inactive in assay [1]. In addition, the Potency entry in assay [5], in assay [6] and in assay [7] was “inactive” in each case.

As to `COc1ccc2cc([C@H](C)C(=O)O)ccc2c1`, the compound was classed as inactive in assay [1]. The Potency result in assay [5], in assay [6] and in assay [7] was “inactive” each time.

With `CCCCCOC(C)=O`, the compound was classed as inactive in assay [1]. The Potency entry in assay [2], in assay [4], in assay [5], in assay [6] and in assay [7] was “inactive” each time. Besides, in assay [3], the Potency entry is “inactive and 68.6 µM (active)”.

With `COc1ccc(Cl)cc1C(=O)NCCc1ccc(S(=O)(=O)NC(=O)NC2CCCCC2)cc1`, the compound was classed as inactive in assay [1]. Moreover, the Potency result in assay [3], in assay [5], in assay [6] and in assay [7] was “inactive” in each case.

With `CC(C)(N)CO`, the outcome in assay [1] was inactive. The Potency entry in assay [2], in assay [3], in assay [4], in assay [5], in assay [6] and in assay [7] was “inactive” in each case.

On to `CCN(CC)c1ccc(C(=O)c2ccccc2C(=O)O)c(O)c1`, for which the result in assay [1] was inactive. Moreover, the Potency result in assay [3], in assay [4], in assay [5], in assay [6] and in assay [7] was “inactive” in each case.

As to `O=C(O)CCCCCCCCCCC(=O)O`, the compound was classed as inactive in assay [1]. The Potency entry in assay [2], in assay [3], in assay [4], in assay [5], in assay [6] and in assay [7] was “inactive” throughout.
